Compound activity from PubChem BioAssay.
NS1 inh: qHTS Assay for Inhibitors of Influenza NS1 Protein Function. Potency, µM (titrated, usually from 46.1 µM), without a hit: at the top dose activity, positive = more growth. hit rate 0.4% among 270,000; also: potency is read from the fitted curve at half-maximal effect; actives are rising curves; nearly all actives have a fitted effect of over 50% in size
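OD600 was taken as the measure of yeast growth restored by compound in an NS1-expressing S. cerevisiae strain. Cells had been washed out of glucose medium and diluted 1:100 into galactose -URA medium, pH 6.0.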
SARS PLpro yeast: qHTS of Yeast-based Assay for SARS-CoV PLP | S. cerevisiae expressing SARS-CoV PLpro, growth rescue | Potency, µM (series often up to 32.9 µM), for the others: at the top dose activity, positive = growth rescue, most hits filed as activators | hit rate 0.19% among 330,000 | AID 485353, 2010; also: potency is read from the fitted curve at half-maximal effect; 0% is about no effect; nearly all actives have a fitted effect of over 55% in size
LmPK inh: qHTS Assay for Inhibitors of Leishmania Mexicana Pyruvate Kinase (LmPK). Potency, µM (highest dose often 57.5 µM), for the others: at the highest dose activity change, negative = inhibition, hits mostly inhibitors. purified LmPK, Kinase-Glo ATP luminescence, 1 h. Q27686. hit rate 0.37% among 290,000; active = well fitted curve in the direction sought with a large enough effect; inconclusive = small, poorly fitted or top-dose-only effect, or another doubt; inactive = no such curve, though single readings can be large; an effect the other way counts as inactive or inconclusive; also: potency is read from the fitted curve at half-maximal effect; % is scaled to controls: 0 for no effect and ±100 for the full control effect
Target sequence (Q27686 whole entry, looked up): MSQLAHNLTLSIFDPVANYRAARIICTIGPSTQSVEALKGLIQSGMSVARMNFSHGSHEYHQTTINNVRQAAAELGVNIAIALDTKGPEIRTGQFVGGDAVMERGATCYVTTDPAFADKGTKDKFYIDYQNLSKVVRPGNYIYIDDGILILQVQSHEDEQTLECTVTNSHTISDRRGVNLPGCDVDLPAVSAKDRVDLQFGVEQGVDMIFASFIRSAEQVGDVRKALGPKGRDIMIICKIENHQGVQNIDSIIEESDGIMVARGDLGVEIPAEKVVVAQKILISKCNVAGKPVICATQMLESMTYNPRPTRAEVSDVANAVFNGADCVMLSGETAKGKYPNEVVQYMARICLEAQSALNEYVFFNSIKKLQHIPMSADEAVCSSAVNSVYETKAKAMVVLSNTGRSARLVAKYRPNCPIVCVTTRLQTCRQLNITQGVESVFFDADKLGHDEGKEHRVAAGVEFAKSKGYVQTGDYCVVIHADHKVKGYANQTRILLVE
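In 50 mM imidazole pH 7.2 with 7 mM MgCl2, LmPK (0.1 nM) turned over PEP (0.5 mM) and ADP (0.1 mM) for 1 h at room temperature. Luciferase read-out of ATP.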
Cycloheximide cs: Cycloheximide Counterscreen for Small Molecule Inhibitors of Shiga Toxin | cell reporter, cycloheximide protein synthesis inhibition counterscreen | max response, % | hit rate 12% among 300,000; in the data active = max response mostly above about 13%, no sharp cut-off; inactive = mostly below about 14%; also: read at 38.3 µM for the half of the compounds with a filed dose; 0% is about no effect
Tb PYK inh: qHTS of Trypanosoma Brucei Inhibitors. TbPYK enzyme, Kinase-Glo Plus ATP luminescence, 45 min. Potency, µM (top dose mostly 76.8 µM), inactives show at the top dose activity, negative = inhibition, hits mostly inhibitors. hit rate 0.12% among 410,000. AID 624173, 2012; active = well fitted curve in the direction sought with a large enough effect; inconclusive = small, poorly fitted or top-dose-only effect, or another doubt; inactive = no such curve, though single readings can be large; an effect the other way counts as inactive or inconclusive; also: potency is read from the fitted curve at half-maximal effect; % is scaled to controls: 0 for no effect and ±100 for the full control effect; nearly all actives have a fitted effect of over 50% in size
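Luminescent Kinase-Glo Plus end-point after 45 min room-temperature reaction of T. brucei pyruvate kinase started with 130 uM ADP (final). Buffer TEA 50 mM pH 7.2 with KCl, MgCl2, BSA, Tween-20; titration-based qHTS with fitted concentration-effect curves.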
Shiga inhibitor: A qHTS for Small Molecule Inhibitors of Shiga Toxin; Vero cells, Shiga toxin protein synthesis inhibition reporter; inhibition, % at 38.7 µM; hit rate 9.2% among 290,000; AID 2315, 2010; in the data active = inhibition mostly above about 28%, no sharp cut-off; inactive = mostly below about 43%; also: 0% is about no effect
Numbers without * were called inactive; u = inconclusive; x = not tested or not shown. Many of the other results were omitted from the sample, so hits are more common in it than they were. Unless noted, calls follow the shape of the full dose curve.

SMILES	NS1 inh	SARS PLpro yeast	LmPK inh	Cycloheximide cs	Tb PYK inh	Shiga inhibitor
Cc1nc(NC(=O)c2ccc([N+](=O)[O-])cc2Cl)sc1C(=O)N(C)C	-2%	-25%	-3%	-3	u	12
CCCC(=O)Nc1ccc(-c2nc3cc(C)c(C)cc3o2)cc1	-95%	-2%	-4%	35*	-1%	119*
CCN(CC)S(=O)(=O)c1ccc2c(c1)N(CC(=O)N1CCN(c3ccccc3F)CC1)C(=O)CO2	x	x	x	x	3%	x
CCCOc1ccc(-c2nonc2NC(=O)c2cc(OC)c(OC)c(OC)c2)cc1OCCC	x	x	x	x	-8%	x
Cc1ccc(C(C(=O)NC2CCCCC2)N(C(=O)Cc2c[nH]c3ccccc23)c2ccccc2)o1 (centres undefined)	7%	0%	0%	-2	-1%	-1
Cc1ccc(OCC(=O)Nc2cccc(S(=O)(=O)N3CCCCCC3)c2)cc1C	x	-4%	x	x	-6%	x
O=C1CC(c2ccccc2)CC(O)=C1C=Nc1ccccc1O (centres undefined)	-7%	-2%	3%	23*	1%	32
CCc1ccccc1NC(=O)CSc1nnc(-c2cc(OC)c(OC)c(OC)c2)o1	x	x	x	x	-13%	x
CCC(=O)Nc1cc(-c2cc3ccccc3oc2=O)ccc1OC	-12%	-1%	-2%	7	-3%	24
CCOc1ccc(NC(=O)c2ccc(NC(=O)COC(=O)Cc3ccccc3)cc2)cc1	-7%	23%	-3%	40*	-8%	50*
COc1cc(NC(=O)CSc2nccn2C)cc(OC)c1OC	x	x	x	x	-2%	x
CN(C)c1ccc(C(=O)OCC(=O)c2ccc[nH]2)cc1	x	-9%	x	x	1%	x
COc1ccc(-c2oc3ncn4nc(-c5ccccc5OC)nc4c3c2-c2ccc(OC)cc2)cc1	x	x	x	x	1%	x
CN(C)S(=O)(=O)c1ccc(Cl)c(NC(=O)CN2C(=O)NC(C)(C3CC3)C2=O)c1 (centres undefined)	-30%	0%	3%	-6	1%	-2
O=C(/C(C=Nc1cccc(C(F)(F)F)c1)=C(/O)c1ccco1)C(F)(F)F	6%	0%	3%	93*	-6%	126*
Cc1ccc(NC(=O)C(OC(=O)c2cnc(C)cn2)c2ccccc2)c([N+](=O)[O-])c1 (centres undefined)	-15%	-3%	-4%	14*	-6%	8
O=C1CN(S(=O)(=O)c2cccc(Cl)c2Cl)c2ccccc2N1	15%	-1%	5%	-4	-6%	-9
CCOc1ccc(C(=O)Nc2nc(C)c(C(=O)OC)s2)cc1	-3%	0%	-10%	35*	-2%	51*
Cc1ccc2oc(-c3ccc(NC(=O)c4cccnc4)cc3)nc2c1	-3%	-21%	5%	70*	-1%	62*
CCn1c(SCC(=O)O)nnc1-c1ccccc1OC	-7%	-1%	7%	49*	2%	103*
O=C(NCc1ccncc1)c1ccccc1Nc1ccc(SC(F)F)cc1	-65%	-10%	3%	-2	-19%	-6
C/C(=N\Nc1cccc2cccnc12)c1ccc(N)cc1	7%	-2%	0%	36*	1%	119*
Cc1ccccc1OCc1n[nH]c(=S)n1-c1ccccc1	4%	0%	1%	-2	u	5
CC(C)(C)c1ccc(CC(=O)N2CCC2(C)C(=O)NS(=O)(=O)c2ccc(F)cc2F)cc1 (centres undefined)	x	x	x	x	2%	x
CC(C)Cc1cc(C(=O)Nc2sc3c(c2C#N)CCC3)no1	-13%	-8%	9%	0	-14%	-9
SMILES	NS1 inh	SARS PLpro yeast	LmPK inh	Cycloheximide cs	Tb PYK inh	Shiga inhibitor
Cc1ccc(Nc2nc(-c3cccnc3)cs2)cc1C	-6%	-5%	-5%	51*	-3%	96*
CN(C)/C=N/c1sc2c(c1C#N)CCCCC2	-12%	-5%	-2%	56*	-7%	20*
O=C(COC(=O)/C=C/c1ccccc1[N+](=O)[O-])Nc1ccc(OCc2ccccc2)cc1	14%	0%	1%	17*	-6%	39*
CCOC(=O)CNC(=S)N(Cc1ccco1)Cc1ccccc1Cl	1%	0%	1%	-2	-13%	-12
Cc1cc(C(=O)CN2CCC(C)CC2)c(C)n1-c1ccc(F)cc1	0%	14%	6%	32*	-1%	22*
COn1c(-c2ccc(Cl)cc2)nc2ccc(Cl)cc21	-100%	-20%	0%	27*	4%	69*
CC(C)c1ccccc1-n1c(-c2cccnc2)n[nH]c1=S	4%	1%	-24%	0	u	-4
O=C(CC(=O)Nc1ccc(Cl)cc1)N/N=C\c1cccc(F)c1	7%	2%	-4%	-6	0%	-3
S=C(c1cccs1)N1CCN(c2ccccc2)CC1	x	x	x	x	-2%	x
O=C(NC(NC(=S)Nc1ccccc1C(=O)O)C(Cl)(Cl)Cl)c1ccco1 (centres undefined)	2%	6%	0%	31*	-17%	45*
O=Cc1c[nH]c2cccc(OCc3ccccc3)c12	x	-8%	x	x	-1%	x
OCc1cccc(-c2csc(C(O)(c3ccccc3)C(F)(F)F)n2)c1 (centres undefined)	x	x	x	x	6%	x
O=C(CCN1CCC(c2ccccc2)C1)c1ccccc1 (centres undefined)	u	0%	6%	5	-5%	-13
O=C1COc2cc(S(=O)(=O)NCc3ccco3)c(Cl)cc2N1	x	1%	x	x	5%	x
Cc1ccc(C2=N/C(=C\N(C)C)C(=O)O2)cc1	-8%	-2%	-5%	40*	-1%	75*
O=C(c1ccccc1-c1nc(-c2ccccc2)no1)N1CCCC1	-8%	11%	1%	22*	0%	56*
O=C(CCc1ccccc1)N1CCc2c([nH]c3ccccc23)C1c1ccc(F)cc1 (centres undefined)	x	x	x	x	4%	x
CC(C)Nc1ncnc2c1cnn2-c1ccccc1	-11%	-41%	-1%	23*	-3%	24*
CC(=O)c1csc(Nc2ccccc2Cl)n1	-31%	-2%	-22%	33*	-3%	68*
CCCOc1ccc(-c2nc(N3CCC(C)CC3)c3ccccc3n2)cc1	x	x	x	x	-2%	x
O=C(Cn1cnc2c(NCc3ccccc3)ncnc21)NCc1ccccn1	x	0%	x	x	-2%	x
Cc1cc(C)c2nc(NC(=O)c3ccco3)sc2c1	-4%	0%	4%	31*	7%	51*
CCCCCc1ccc(-c2ccc(OC)cc2)nc1	-8%	-4%	1%	0	1%	13
O=C(NCCc1ccc(Cl)cc1)c1ccc(OCC2CCCO2)cc1 (centres undefined)	16%	-1%	1%	33*	0%	92*
CCN(CC)Cc1cc(CCNC(=O)c2ccc(Cl)cc2)ccc1O	3%	10%	4%	17*	4%	21
Cc1nc(C)c(-c2csc(Nc3ccc(Cl)cn3)n2)s1	x	x	x	x	-3%	x
O=C(Nc1cccc(C(F)(F)F)c1)c1csc([C@@H]2C[C@H](O)[C@@H](CO)O2)n1	x	x	x	x	3%	x
